Measurements taken from PubChem BioAssay (NCATS).
Where “and” joins values, the source holds several entries; their conditions need not be identical. Identical values can stand only once. Records with an inconclusive call do not appear. Calls of active or inactive are those of the source. Unless noted, calls come from the whole dose curve; as a rule, active = well fitted curve in the direction sought with a large enough effect; inconclusive = small, poorly fitted or top-dose-only effect, or another doubt; inactive = no such curve, though single readings can be large; an effect the other way counts as inactive or inconclusive.

Experiments:
[1] = biological target: Cellular tumor antigen p53 (Homo sapiens) (UniProt P04637); test: Primary qHTS for small molecule compounds that upregulate eGFP-tagged delta133p53alpha (in N-terminal) cells. (AID 2060322); conditions: NCI-H358 eGFP-delta133p53alpha fluorescence, 24 h; activation: hits give high values;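 note: cells pre-induced with doxycycline then dosed without doxycycline; series mostly up to about 56 µM; 0% = DMSO vehicle and 100% = reference activator; nearly all actives have a fitted effect of over 75% in size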
Method in brief: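 NCI-H358 cells pre-induced 24 h with 10 ng/ml doxycycline for eGFP-delta133p53alpha, plated dox-free and exposed 24 h at 37C to titrated compounds. Fixed, Hoechst-stained; gated GFP peak intensity by laser scanning cytometry, normalized to DMSO (0%) and 57.5 uM 5-azacytidine (100%).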

[2] = biological target: Cellular tumor antigen p53 (Homo sapiens) (UniProt P04637); test: Primary qHTS for small molecule compounds that upregulate eGFP-tagged delta133p53alpha (in C-terminal) cells. (AID 2060324);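 note: 0% = DMSO wells and 100% = 57.5 µM 5-azacytidine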
Method in brief: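 Read-out: gated-cell GFP peak intensity (laser scanning cytometer), plate-normalized with DMSO as 0% activity, after 24 h compound exposure at 37C. Cells were C-terminal eGFP-tagged delta133p53alpha NCI-H358, doxycycline-induced (100 ng/ml, 24 h) before plating.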

[3] = biological target: Aldehyde dehydrogenase, mitochondrial (Homo sapiens) (UniProt P05091); test: qHTS for Inhibitors of the Aldehyde Dehydrogenase Family (ALDH2) Validation screens (AID 2061302; active = well fitted inhibition curve with a large enough effect; title and protocol of this record describe different tests;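 note: plate controls were DMSO vehicle for no effect and maximal DPI positive control response for full effect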)
[4] = biological target: Retinaldehyde dehydrogenase 3 (Homo sapiens) (UniProt P47895); test: qHTS for Inhibitors of the Aldehyde Dehydrogenase Family (ALDH1A3) Validation screen (AID 2061312); note: % is set by controls: 0 for no effect and ±100 for the full control effect; nearly all actives have a fitted effect of over 45% in size

Chain of Cellular tumor antigen p53 (Homo sapiens) (P04637 whole entry, looked up): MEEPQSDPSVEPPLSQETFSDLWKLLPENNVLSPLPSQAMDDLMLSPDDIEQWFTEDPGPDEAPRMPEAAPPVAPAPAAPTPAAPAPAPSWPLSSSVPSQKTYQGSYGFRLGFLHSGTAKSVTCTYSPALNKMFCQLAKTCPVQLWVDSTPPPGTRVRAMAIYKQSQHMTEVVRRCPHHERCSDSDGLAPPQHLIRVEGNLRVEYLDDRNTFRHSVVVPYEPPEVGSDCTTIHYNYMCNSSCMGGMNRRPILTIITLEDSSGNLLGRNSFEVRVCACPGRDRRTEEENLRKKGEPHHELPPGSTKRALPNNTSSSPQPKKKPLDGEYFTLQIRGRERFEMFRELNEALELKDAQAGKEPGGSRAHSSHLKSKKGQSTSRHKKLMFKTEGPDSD

CC(N)(C(=O)O)c1ccc(C(=O)O)cc1 (centres undefined)
inactive: activation [1] 7.46% | Potency [2] | Potency [3] | Potency [4]

CC1C(=O)N(C)C(=O)c2nc[nH]c21 (centres undefined)
inactive: activation [1] -19.1% | Potency [2] | Potency [3] | Potency [4]

Cc1cc(NC2CCCCC2)nc(-n2nc(C)cc2C)n1
inactive: activation [1] -20.8% | Potency [2] | Potency [3] | Potency [4]

CCSC(=N)N
inactive: activation [1] -32.7% | Potency [2] | Potency [3] | Potency [4]

COCCOC(=O)C1=C(C)NC(C)=C(C(=O)OC/C=C/c2ccccc2)C1c1cccc([N+](=O)[O-])c1 (centres undefined)
inactive: activation [1] 8.47% and -12.4% | Potency [2] | Potency [3] | Potency [4]

O=C(O)CC1CCCc2ccccc2C1O (centres undefined)
inactive: activation [1] 5.92% | Potency [2] | Potency [3] | Potency [4]

CCCCCCC/C=C\CCCCCCCCC(=O)O
inactive: activation [1] -38.4% | Potency [2] | Potency [3] | Potency [4]

COc1ccc2c(c1)CCC1C2CC[C@@]2(C)C1CC[C@@H]2NCCCCCCN1C(=O)CCC1=O (some centres undefined)
inactive: activation [1] 10.7% | Potency [2] | Potency [3] | Potency [4]

C[C@]12CCC(=O)C=C1CC[C@@H]1[C@@H]2CC[C@@]2(C)[C@H]1CC[C@]2(O)C(=O)CO
inactive: activation [1] 12.6% and 23.7% | Potency [2] | Potency [3] | Potency [4]

N=c1nc(N2CCCCC2)cc(N)n1O
inactive: activation [1] -6.36% and -9.21% and -2.97% | Potency [2] | Potency [3] | Potency [4]

CC#CCOC(=O)c1c(C)nc2sc3c(c2c1N)CCC(O)C3 (centres undefined)
inactive: activation [1] -13.8% | Potency [2] | Potency [3] | Potency [4]
